Data reported in PubChem BioAssay.
A number with no mark means an inactive call. For some assays here: Entries with a potency or affinity are not part of this list. Calls of active or inactive are those of the source. Unless noted, the rule behind the calls is not given here.

Assays:
[1] = antimalarial activity against Dd2 strain (AID 2302;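 active = growth inhibition above 50% at the single 2 µM test dose, taken to imply half-maximal potency below 2 µM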;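 note: 0% = DMSO untreated growth and 100% = chloroquine plus artemisinin killed control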); settings: P. falciparum Dd2 in RBCs, LDH growth readout, 72 h; at 2 µM; hits give high values
[2] = human hepatoma cell viability loss – ATP luminescence, cytotoxicity control for P. falciparum antimalarial project, primary screen (AID 2303;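 active = inhibition above 50%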;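 note: 0% = DMSO wells and 100% = digitonin-killed cells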); settings: HepG2 viability, 24-48 h, at 10 µM, hits give high values
[3] = target: L-lactate dehydrogenase (Plasmodium falciparum (isolate CDC / Honduras)) (UniProt Q27743); test: PfLDH activity inhibition – cell lysate, 3D7 strain, counter-screen for P. falciparum growth inhibition project (AID 2304);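 note: 0% = vehicle and 100% = reference inhibitor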; settings: P. falciparum 3D7 crude extract, LDH APAD/NBT absorbance; at 2 µM; hits give high values
L-lactate dehydrogenase (Plasmodium falciparum (isolate CDC / Honduras)), sequence (Q27743 whole entry, looked up): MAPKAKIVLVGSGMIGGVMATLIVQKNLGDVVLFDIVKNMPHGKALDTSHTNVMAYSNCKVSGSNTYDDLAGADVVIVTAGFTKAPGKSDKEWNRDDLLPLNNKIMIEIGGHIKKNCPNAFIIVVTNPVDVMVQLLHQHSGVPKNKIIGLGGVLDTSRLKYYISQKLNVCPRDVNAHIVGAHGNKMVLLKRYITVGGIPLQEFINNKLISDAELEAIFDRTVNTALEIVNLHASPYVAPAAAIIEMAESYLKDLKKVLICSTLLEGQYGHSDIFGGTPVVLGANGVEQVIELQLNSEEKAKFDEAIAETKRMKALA

[4] = inhibition of 3D7 malaria parasite growth – strain 3D7 (AID 2306);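 note: 0% = DMSO wells and 100% = chloroquine plus artemisinin control wells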; settings: P. falciparum 3D7 erythrocytic growth, LDH absorbance, 72 h; at 2 µM; hits give high values
[5] = target: Calcium-dependent protein kinase 1 (Plasmodium falciparum (isolate 3D7)) (UniProt P62344); test: PfCDPK1 kinase inhibitors, biochemical, TCAMS library (AID 1159585; cut-off not given, nearly all actives have IC50 up to about 0.98 µM;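 note: inhibitors leave more ATP so luminescence rises with inhibition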); settings: recombinant PfCDPK1, Kinase-Glo ATP depletion luminescence
Calcium-dependent protein kinase 1 (Plasmodium falciparum (isolate 3D7)), sequence (P62344 whole entry, looked up): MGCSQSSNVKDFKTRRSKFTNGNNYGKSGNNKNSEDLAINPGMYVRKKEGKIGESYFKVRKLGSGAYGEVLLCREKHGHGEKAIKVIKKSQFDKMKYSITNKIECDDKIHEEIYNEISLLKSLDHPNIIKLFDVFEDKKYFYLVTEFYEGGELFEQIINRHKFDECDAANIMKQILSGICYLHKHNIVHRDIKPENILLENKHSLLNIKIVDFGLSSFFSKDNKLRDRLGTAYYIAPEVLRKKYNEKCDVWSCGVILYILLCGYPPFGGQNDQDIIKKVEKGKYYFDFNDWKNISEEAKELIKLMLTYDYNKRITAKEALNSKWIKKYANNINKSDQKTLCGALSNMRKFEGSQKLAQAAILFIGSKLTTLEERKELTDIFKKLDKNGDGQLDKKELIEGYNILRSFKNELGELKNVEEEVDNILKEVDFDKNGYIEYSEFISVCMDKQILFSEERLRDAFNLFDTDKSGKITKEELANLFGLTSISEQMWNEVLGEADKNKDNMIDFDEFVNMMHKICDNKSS

[6] = target: Plasmodium falciparum protein kinase 6 (PK6, PF3D7_1337100) (UniProt Q8IDW1); test: PfPK6 kinase inhibitors, biochemical, TCAMS library (AID 1159586); settings: recombinant PfPK6, Kinase-Glo ATP depletion luminescence
Plasmodium falciparum protein kinase 6 (PK6, PF3D7_1337100), sequence (Q8IDW1 1-305): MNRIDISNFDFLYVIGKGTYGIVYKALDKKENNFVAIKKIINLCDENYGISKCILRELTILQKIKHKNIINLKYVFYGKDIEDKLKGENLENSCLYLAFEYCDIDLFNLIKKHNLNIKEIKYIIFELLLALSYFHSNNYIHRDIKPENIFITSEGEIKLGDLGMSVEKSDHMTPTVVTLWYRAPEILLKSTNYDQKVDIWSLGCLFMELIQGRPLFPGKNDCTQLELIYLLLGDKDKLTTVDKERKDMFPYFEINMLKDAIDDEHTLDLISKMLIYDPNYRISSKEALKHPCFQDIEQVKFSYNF

[7] = target: Protein kinase 7 (PK7), Plasmodium falciparum 3D7 (PF3D7_0213400) (UniProt Q7YTF7); test: inhibition of Plasmodium PK7 catalytic activity – biochemical, TCAMS antimalarial set, Kinase-Glo luminescence (AID 1159587); settings: recombinant PfPK7, Kinase-Glo ATP depletion luminescence
Protein kinase 7 (PK7), Plasmodium falciparum 3D7 (PF3D7_0213400), sequence (Q7YTF7 1-343): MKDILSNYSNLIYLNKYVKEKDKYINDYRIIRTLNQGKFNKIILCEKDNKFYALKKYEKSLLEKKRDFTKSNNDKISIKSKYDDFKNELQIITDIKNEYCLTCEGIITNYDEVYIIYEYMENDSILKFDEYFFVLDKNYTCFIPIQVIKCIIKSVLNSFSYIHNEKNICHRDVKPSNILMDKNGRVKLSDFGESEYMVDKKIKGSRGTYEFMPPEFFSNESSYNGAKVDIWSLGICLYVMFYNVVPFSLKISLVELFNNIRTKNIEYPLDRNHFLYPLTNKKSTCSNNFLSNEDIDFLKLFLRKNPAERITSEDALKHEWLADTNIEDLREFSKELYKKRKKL

[8] = target: Calcium-dependent protein kinase 4 (Plasmodium falciparum (isolate 3D7)) (UniProt Q8IBS5); test: PfCDPK4 kinase inhibitors, biochemical, TCAMS library (AID 1159588; cut-off not given, nearly all actives have IC50 up to about 0.91 µM); settings: recombinant PfCDPK4, Kinase-Glo ATP depletion luminescence
Calcium-dependent protein kinase 4 (Plasmodium falciparum (isolate 3D7)), sequence (Q8IBS5 whole entry, looked up): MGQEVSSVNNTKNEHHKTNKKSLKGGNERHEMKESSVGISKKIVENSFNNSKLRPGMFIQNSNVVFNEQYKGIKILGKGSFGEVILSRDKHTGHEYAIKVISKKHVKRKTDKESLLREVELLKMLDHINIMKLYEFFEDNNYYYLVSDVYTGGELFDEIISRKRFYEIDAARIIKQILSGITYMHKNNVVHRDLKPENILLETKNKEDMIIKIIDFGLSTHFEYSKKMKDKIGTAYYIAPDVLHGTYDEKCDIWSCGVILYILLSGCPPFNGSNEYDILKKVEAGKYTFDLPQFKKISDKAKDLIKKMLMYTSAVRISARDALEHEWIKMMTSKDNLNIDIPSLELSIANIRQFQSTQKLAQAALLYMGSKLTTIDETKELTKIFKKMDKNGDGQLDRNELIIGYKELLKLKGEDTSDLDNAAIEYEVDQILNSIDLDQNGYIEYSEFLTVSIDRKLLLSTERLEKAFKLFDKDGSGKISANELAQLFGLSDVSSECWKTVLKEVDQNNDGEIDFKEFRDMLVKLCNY

| Compound | growth inhibition [1] | inhibition [2] | inhibition [3] | growth inhibition [4] | outcome [5] | outcome [6] | outcome [7] | outcome [8] |
| --- | --- | --- | --- | --- | --- | --- | --- | --- |
| COc1cc(C(=O)NC2CC(C)(C)N(C)C(C)(C)C2)ccc1-c1cc2cc(Cl)c(Cl)cc2[nH]1 | 36% | 65% (active) | 1% | 89% (active) | inactive | inactive | inactive | inactive |
| O=S(=O)(c1c(Cl)cc(Cl)cc1Cl)N1CCCCC(c2ccc(C(F)(F)F)cc2)=N1 | 99% (active) | 6% | -5% | 98% (active) | inactive | inactive | inactive | inactive |
| COc1ccc2nccc([C@H](O)CN3CCC(NCc4ccc5c(c4C)OCCO5)CC3)c2n1 | 6% | 26% | 4% | 94% (active) | inactive | inactive | inactive | inactive |
| N#Cc1ccc2c(c1)CCN(CCC1CCC(NC(=O)Nc3ccnc4ccccc34)CC1)C2 (stereo not given) | 77% (active) | 38% | 2% | 104% (active) | inactive | inactive | inactive | inactive |
| Cn1c(/C=C/C(=O)NC2CCC(CCN3CCc4ccc(C#N)cc4CC3)CC2)cc2ccccc21 (stereo not given) | 29% | 15% | -1% | 101% (active) | inactive | inactive | inactive | inactive |
| CCCC[C@@H](C(=O)NCCc1ccc(Cl)cc1)N1C(=O)CCC1C(=O)Nc1ccc(Cl)c(Cl)c1 (stereo not given in full) | 2% | 4% | 2% | 95% (active) | inactive | inactive | inactive | inactive |
| Cc1cc(CNCCCCCNCc2ccc(Cl)cc2)ccc1O | -1% | 12% | -7% | 98% (active) | inactive | inactive | inactive | inactive |
| CC(=Nc1ccc(Cl)c(Cl)c1)N(C)C | 0% | -6% | 2% | 98% (active) | inactive | inactive | inactive | inactive |
| Oc1ccc(CCNc2nc(NCCOc3cccc4ccccc34)nc(N3CCNCC3)n2)cc1 | 8% | 21% | 1% | 96% (active) | inactive | inactive | inactive | inactive |
| COc1ccc(OC)c(-c2cccc(-c3cccc(NC(=O)c4ccc([N+](=O)[O-])o4)c3)n2)c1 | 97% (active) | 75% (active) | -7% | 98% (active) | inactive | inactive | inactive | inactive |
| Cn1c(=O)c2nc(-c3ccc(Cl)cc3)nnc2n(CCCC#N)c1=O | 98% (active) | 6% | 6% | 99% (active) | inactive | inactive | inactive | inactive |
| Cc1cnc(N2CCN(CC3CCN(C)CC3)CC2)nc1Oc1ccc(-n2ccnc2)cc1 | 66% (active) | 9% | -3% | 99% (active) | inactive | inactive | inactive | inactive |
| Cc1cc(N2CCCN(C)CC2)nc(Nc2ccc(Br)cc2)n1 | 14% | 8% | 7% | 94% (active) | inactive | inactive | inactive | inactive |
| Cc1ccc(-c2nc3ccccc3o2)cc1NCc1cc(Cc2ccccc2)ccc1O | 50% (active) | 45% | -4% | 82% (active) | inactive | inactive | inactive | inactive |
| CC(=O)Nc1cc(C(=O)Nc2ccc(C3=NCCN3)cc2)ccc1C(=O)Nc1ccc(C2=NCCN2)cc1 | 92% (active) | 12% | -3% | 96% (active) | inactive | inactive | inactive | inactive |
| CC1(C)N=C(N)N=C(N)N1OCCCc1cccc(C(F)(F)F)c1 | 95% (active) | 62% (active) | -3% | 95% (active) | inactive | inactive | inactive | inactive |
| CC1(C)N=C(N)N=C(N)N1OCCCCON1C(N)=NC(N)=NC1(C)C | 95% (active) | 54% (active) | 4% | 97% (active) | inactive | inactive | inactive | inactive |
| Cc1c(Cl)cccc1S(=O)(=O)Nc1cccc(CCN2CCC(N3CCCCC3)CC2)c1 | 82% (active) | 38% | -1% | 101% (active) | inactive | inactive | inactive | inactive |
| N#Cc1ccc(NC(=O)NC2CCN(CCCCCNC(=O)/C=C/c3ccc(Cl)c(Cl)c3)CC2)cc1 | 4% | 15% | 0% | 98% (active) | inactive | inactive | inactive | inactive |
| C#CC(C)(CO)N1CCCC1 (stereo not given) | 1% | 10% | -4% | 95% (active) | inactive | inactive | inactive | inactive |

| Compound | growth inhibition [1] | inhibition [2] | inhibition [3] | growth inhibition [4] | outcome [5] | outcome [6] | outcome [7] | outcome [8] |
| --- | --- | --- | --- | --- | --- | --- | --- | --- |
| O=C(/C=C/C=C/c1ccccc1)NCCCCCN1CCC(c2c[nH]c3ccccc23)CC1 | 7% | 28% | 4% | 85% (active) | inactive | inactive | inactive | inactive |
| NC(N)=NC(=O)Nc1cc(Cl)c(Cl)c(Br)c1 | 99% (active) | 16% | -2% | 99% (active) | inactive | inactive | inactive | inactive |
| CC1(C)CN(CCC2CCC(NC(=O)/C=C/c3ccccc3F)CC2)Cc2ccc(C#N)cc21 (stereo not given) | 82% (active) | -1% | -3% | 89% (active) | inactive | inactive | inactive | inactive |
| Cc1cccc(CN2CCCN(Cc3cccc(C(=O)Nc4ccc(C(C)(C)C)cc4)c3)CC2)c1 | 40% | 98% (active) | 4% | 89% (active) | inactive | inactive | inactive | inactive |
| COc1cccc(C(=O)N2CCN(Cc3cccc(NC(=O)c4cccs4)c3)CC2)c1 | 95% (active) | 6% | -2% | 95% (active) | inactive | inactive | inactive | inactive |
| CCOC(=O)c1cc2c(CCN3C(=O)c4ccccc4C3=O)cn(C)c2cc1-c1ccncc1 | 90% (active) | 99% (active) | 2% | 101% (active) | inactive | inactive | inactive | inactive |
| O=S(=O)(/C=C/c1ccccc1)N(Cc1ccc(-c2ccc(CNCCOc3ccccc3)cc2)cc1)CC1CCCCN1 (stereo not given) | 95% (active) | 99% (active) | 4% | 99% (active) | inactive | inactive | inactive | inactive |
| COc1ccc2ncc(F)c(CCN3[C@@H]4CC[C@H]3CC(NCc3cc5c(cn3)OCS5)C4)c2n1 (stereo not given in full) | 48% | 15% | -2% | 95% (active) | inactive | inactive | inactive | inactive |
| O=[N+]([O-])c1ccc2c(c1)c1ccccc1n2Cc1ccccc1O | 84% (active) | -2% | 0% | 93% (active) | inactive | inactive | inactive | inactive |
| COc1cc(NC(=O)/C=C/c2ccccc2Cl)cc(OCCN2CCC(O)(c3ccccc3)CC2)c1 | 46% | 48% | -1% | 102% (active) | inactive | inactive | inactive | inactive |
| CC(C)(C)CC(C)(C)c1ccc(O)c(C(=O)Nc2ccc([N+](=O)[O-])cc2)c1 | 99% (active) | 80% (active) | 5% | 97% (active) | inactive | inactive | inactive | inactive |
| O=C(NCC1CCC(CNCCCc2ccccc2)CC1)c1cc(Cl)cc(Cl)c1 (stereo not given) | 13% | 58% (active) | -1% | 89% (active) | inactive | inactive | inactive | inactive |
| COc1cc(OC)c(NC(=O)C2c3ccccc3C(=O)N(C)C2c2cccs2)cc1Cl (stereo not given) | 52% (active) | 4% | -5% | 99% (active) | inactive | inactive | inactive | inactive |
| N#Cc1ccc(-c2ccc(C(=O)NCCCCN3CCC(c4cc(Br)c5c(c4OCC(N)=O)CCCC5)CC3)cc2)cc1 | 89% (active) | 23% | 6% | 100% (active) | inactive | inactive | inactive | inactive |
| CCOC(=O)NC1=NC(C)(C)N(OCc2ccc(Cl)c(Cl)c2)C(N)=N1 | 90% (active) | 66% (active) | -5% | 96% (active) | inactive | inactive | inactive | inactive |
| CCOc1cc(C(=O)NC2CC(C)(C)NC(C)(C)C2)ccc1-c1cc2cc(Cl)c(Cl)cc2[nH]1 | 46% | 37% | -1% | 101% (active) | inactive | inactive | inactive | inactive |
| CCOc1cc(Cc2cnc(N)nc2N)cc(OCC)c1OCCCCC(=O)OC | 0% | -12% | 0% | 95% (active) | inactive | inactive | inactive | inactive |
| COc1c(F)ccc2ncc(Cl)c(CCN3CCC(NCc4ccc5c(n4)NC(=O)CS5)CC3)c12 | 29% | 30% | 2% | 98% (active) | inactive | inactive | inactive | inactive |
| COc1ccc2nc(-c3ccccc3)cc(NN=Cc3ccc([N+](=O)[O-])cc3)c2c1 | 100% (active) | 89% (active) | 7% | 102% (active) | inactive | inactive | inactive | inactive |
| CC(C)C[C@H](NC(=O)c1cc2ccccc2s1)C(=O)N[C@H]1CCN(Cc2ccc(OC[C@@H]3CCCN3C)c(Cl)c2)C1 | 81% (active) | 83% (active) | -4% | 101% (active) | inactive | inactive | inactive | inactive |
